# Screening data from PubChem.
# Shown are actives, neighbours in structure and some others; about 9.2% of the full set was active somewhere.
# FLuc modulator: qHTS profiling assay for firefly luciferase inhibitor/activator using purifed enzyme and Km concentrations of substrates (counterscreen for miR-21 project); Luciferin 4-monooxygenase (Photinus pyralis), P08659; Potency, µM (series often up to 57.5 µM), usual class: inhibitors; 360,000 tested, 6.9% active; purified FLuc, Km substrates, luminescence inhibition; note: nearly all actives have a fitted effect of over 55% in size
# Target sequence (P08659 whole entry, looked up): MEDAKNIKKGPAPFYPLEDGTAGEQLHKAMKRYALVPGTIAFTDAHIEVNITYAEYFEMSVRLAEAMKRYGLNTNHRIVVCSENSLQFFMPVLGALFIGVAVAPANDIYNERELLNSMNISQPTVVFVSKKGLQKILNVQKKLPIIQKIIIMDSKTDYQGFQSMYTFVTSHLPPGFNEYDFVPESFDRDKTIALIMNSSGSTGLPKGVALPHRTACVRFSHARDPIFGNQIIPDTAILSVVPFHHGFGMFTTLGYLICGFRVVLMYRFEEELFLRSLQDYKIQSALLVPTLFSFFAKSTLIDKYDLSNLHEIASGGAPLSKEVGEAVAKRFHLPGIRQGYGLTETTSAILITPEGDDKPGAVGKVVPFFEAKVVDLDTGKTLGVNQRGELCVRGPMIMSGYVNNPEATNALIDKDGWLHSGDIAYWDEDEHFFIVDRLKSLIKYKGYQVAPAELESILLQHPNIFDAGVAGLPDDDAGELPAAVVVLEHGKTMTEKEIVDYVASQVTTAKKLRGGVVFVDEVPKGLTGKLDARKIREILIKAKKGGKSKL
#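 Purified P. pyralis luciferase, 10 nM final, with Km-level 10 uM D-luciferin and 10 uM ATP in 50 mM Tris acetate pH 7.5, 10 mM Mg acetate, 0.01% Tween-20, 0.05% BSA; 6-point qHTS titration about 60 µM downward; luminescence read.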
# NPC1 promoter act: qHTS Assay for NPC1 Promoter Activators; Potency, µM (titrated, usually from 9.22 µM), hits mostly activators; Huh7 NPC1 promoter luciferase reporter, 24 h; AID 485313, 2010; 320,000 tested, 2.4% active; note: nearly all actives have a fitted effect of over 60% in size
#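 Stable NPC1-promoter luciferase Huh7 line; cpd (DMSO) 24 h, 37 °C, 5% CO2; Amplite luciferase reagent 10 min RT; luminescence readout. qHTS format.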
# Rab9 prom act: qHTS Assay for Rab9 Promoter Activators; Huh7 Rab9 promoter-luciferase reporter, luminescence, 24 h; 320,000 tested, 2.8% active; Potency, µM (titrated, usually from 9.22 µM), hits mostly activators; note: nearly all actives have a fitted effect of over 60% in size
#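 Luciferase signal after 10 min detection reagent at ambient indicates Rab9 promoter upregulation; stably transfected Huh7 cells were treated 24 h with compound in DMSO at 37 °C, 5% CO2.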
# SMN2 splice enh: qHTS Assay for Enhancers of SMN2 Splice Variant Expression; Potency, µM (top dose mostly 46.1 µM), hits mostly activators; 210,000 tested, 2.8% active; HEK293 SMN2-luciferase splicing reporter, luminescence, 30-36 h; note: nearly all actives have a fitted effect of over 55% in size
#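 HEK293 cells carry an SMN2 minigene-luciferase reporter in which exon 7 inclusion puts luciferase in frame. Cells were seeded at 2000 cells/well, attached for 10-12 hours, then exposed to compounds for 30-36 hours at 37C before ONE-Glo luminescence.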
# ELG1 genotoxic: qHTS screen for small molecules that induce genotoxicity in human embryonic kidney (HEK293T) cells expressing luciferase-tagged ELG1; HEK293T ELG1-luciferase reporter, luminescence, 16 h; Potency, µM (top dose mostly 46 µM), actives largely listed as activators; 330,000 tested, 1.3% active; note: nearly all actives have a fitted effect of over 60% in size
#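 Luminescence read-out: rising ELG1-luciferase signal, reflecting elevated ELG1 protein under genetic stress, flags genotoxic compounds. Cells were treated for 16 hr at 37 °C before ONE-Glo detection.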
# ELG1 repair inh: qHTS screen for small molecules that inhibit ELG1-dependent DNA repair in human embryonic kidney (HEK293T) cells expressing luciferase-tagged ELG1; HEK293T ELG1-luciferase reporter, luminescence, 16 h; DNA damage induced by 5-fluorouridine; Potency, µM (highest dose often 46.1 µM), actives largely listed as inhibitors; 330,000 tested, 2.3% active; AID 504467, 2011; note: nearly all actives have a fitted effect of over 55% in size
#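 Luminescence from the luciferase reporter, measured 30 min after ONE-Glo reagent at room temperature, was the read-out. Beforehand, 2,000 cells per well were exposed for 16 hr at 37 °C to 5-fluorouridine together with compound or vehicle.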
# Hits are given with their value; i = inactive; ? = inconclusive; nt = no result given; [ ] = remark or other dose. Calls come from the whole dose curve; as a rule, active = well fitted curve in the direction sought with a large enough effect; inconclusive = small, poorly fitted or top-dose-only effect, or another doubt; inactive = no such curve, though single readings can be large; an effect the other way counts as inactive or inconclusive.
SMILES,FLuc modulator,NPC1 promoter act,Rab9 prom act,SMN2 splice enh,ELG1 genotoxic,ELG1 repair inh
O=C(OCC(=O)c1c[nH]c2ccccc12)c1cccc([N+](=O)[O-])c1,17µM,i,i,nt,i,?
NC(=O)C1CCN(c2ncnc3c(-c4ccccc4)nsc23)CC1,11µM,3.5µM,3.5µM,i,i,?
S=C(c1ccc(OCc2ccccc2)cc1)N1CCCC1,19µM,?,?,nt,?,?
Cc1ccsc1/C=C1/SC(N2CCOCC2)=NC1=O,21µM,i,i,?,i,?
O=c1cnc2ccccc2n1Cc1ccc(Br)cc1,27µM,i,i,nt,i,i
CC1=NNC(=O)C1CC(=O)N/N=C/C(C)=C/c1ccccc1 (stereo not given),?,i,i,i,i,i
COc1ccccc1C1CCN(C(=O)c2cccc([N+](=O)[O-])c2)CC1,i,i,i,nt,i,?
CC1=NC(C(F)(F)F)(C(F)(F)F)C(C#N)=C(C)N1,i,i,i,i,i,i
Cc1ccc(S(=O)(=O)N2CCCCC2)c(C)c1NS(C)(=O)=O,i,i,i,i,i,i
CSc1ccc(CCNC(=O)c2cc(C)nc3c2c(C)nn3-c2ccccc2)cc1,i,nt,nt,nt,nt,nt
O=C(Nc1nnc(C2CC2)s1)C1CCCCC1,i,i,i,nt,i,?
Cc1cccc(Cn2c(=O)n(CC3CCC(C(=O)NC(C)C)CC3)c(=O)c3sccc32)c1 (stereo not given),i,nt,nt,nt,nt,nt
Cc1ccnc(NS(=O)(=O)c2ccc(NS(=O)(=O)c3cc(Cl)ccc3Cl)cc2)n1,i,i,i,nt,i,?
CC1CCCCN1C(=O)CSc1nc2c(c(=O)n(C)c(=O)n2C)n1C (stereo not given),i,i,i,nt,i,i
Cc1cc(N/N=C/c2ccccc2O)nc(N2CCOCC2)n1,12µM,i,i,nt,i,i
Cc1cc(-n2c(C)cc(C(=O)COc3ccc(F)c(F)c3)c2C)no1,17µM,i,?,nt,i,i
O=C(N/N=C/c1ccc[nH]1)c1cc(-c2cccs2)nc2ccccc12,15µM,i,i,i,i,?
Cc1ccn2c(=O)cc(COc3ccc(NC(=O)c4ccccc4F)cc3)nc2c1,i,nt,nt,nt,nt,nt
CCC(C)n1c(=N)c(C(=O)NC2CCCCC2)cc2c(=O)n3ccccc3nc21 (stereo not given),i,nt,nt,i,nt,nt
COc1ccc(-c2noc(CCC(=O)NCC3CCCO3)n2)cc1OC (stereo not given),i,i,i,nt,i,i
O=C(NCCc1ccccc1)Nc1ccc(Cl)cc1,6.7µM,2.5µM,3.2µM,11µM,?,?
CCOC(=O)/C(C#N)=C/c1ccc(-c2ccc(Br)cc2)o1,6.75µM,nt,nt,i,nt,nt
COc1ccc(C(=O)Nc2cc3c4c(c2)C(C)C(=O)N4CCC3)cc1 (stereo not given),12µM,i,i,nt,?,?
Cc1cccc(C)c1NC(=O)Cn1c(=O)n(CCC(=O)NCc2ccccc2Cl)c(=O)c2sccc21,i,nt,nt,?,nt,nt
C=C(C)C(=O)Nc1ccc2c(c1)OCCOCCOCCO2,i,i,i,nt,i,i
SMILES,FLuc modulator,NPC1 promoter act,Rab9 prom act,SMN2 splice enh,ELG1 genotoxic,ELG1 repair inh
Cc1ccc(C)c2[nH]c(=O)c(CN(CCN3CCOCC3)Cc3nnnn3CC3CCCO3)cc12 (stereo not given),i,i,i,i,i,16µM
CCc1ccc(S(=O)(=O)Nc2cccc(-c3ccc(N4CCCCC4)nn3)c2)s1,2.7µM,nt,nt,nt,nt,nt
COc1ccc(-c2cc3nc(C)cc(N)n3n2)cc1,0.379µM,0.112µM,0.355µM,1.12µM,?,?
COc1cc(OC)cc(C(=O)Nc2ccc(S(=O)(=O)N3CCCCC3c3cccnc3)cc2)c1 (stereo not given),i,nt,nt,nt,nt,nt
Cc1ccc(C)c(S(=O)(=O)c2cn(C)c3cc(N4CCCCC4C)c(F)cc3c2=O)c1 (stereo not given),i,nt,nt,nt,nt,nt
CCCc1nnc(NC(=O)c2cccc(OC)c2)s1,23.9µM,3.16µM,4.47µM,?,?,?
O=C(Nc1cccnc1)c1cccs1,i,i,i,8.9µM,i,?
C#CCSc1nnc(-c2ccc(O)cc2)o1,?,i,?,?,?,?
O=C(N/N=C/c1cc(O)ccc1Br)c1cccnc1,?,i,i,nt,?,?
CCOC(=O)N1CCC(N2Cc3cccc(C(=O)NCc4ccc(C)cc4)c3C2=O)CC1,i,i,i,i,i,16µM
Cc1onc(-c2c(F)cccc2Cl)c1C(=O)OCC(=O)c1c[nH]c2ccccc12,i,i,i,nt,i,23µM
CCN(CC)c1ccc(-n2cc3c(=O)n(C)c(=O)n(C)c3c2)cc1,?,i,i,i,i,i
COC(=O)c1cccc(S(=O)(=O)N(Cc2ccco2)Cc2cc3cc(OC)ccc3[nH]c2=O)c1,i,i,i,i,i,14.6µM
CC(=C\c1ccco1)/C=C1/SC(=S)N(CC(=O)O)C1=O,17µM,i,i,nt,i,?
Cc1cccc(-n2c(=O)c3c(c4cc(C)ccc4n3C)n(CC(=O)Nc3ccc(C)cc3C)c2=O)c1,i,nt,nt,nt,nt,nt
CCOC(=O)c1ccc(NC(=O)c2cn(CCC#N)nc2-c2ccc3c(c2)OCCO3)cc1,i,i,i,i,i,15µM
CC(C)(C)c1ccccc1NC(=O)c1cc(-c2ccncc2)nc2ccccc12,nt,nt,nt,nt,i,16.4µM
Cc1ccc(CNC(=O)CSc2n[nH]c(-c3ccc(F)cc3)n2)cc1,i,nt,nt,nt,nt,nt
COc1ccc(OCc2cc(C(=O)N(C)Cc3cc(C4CC4)n[nH]3)no2)c(Cl)c1,12µM,3.5µM,2.8µM,nt,?,?
CCn1c(C)c(/C=N/Nc2nc3ccccc3s2)c2ccccc21,13µM,?,i,i,i,i
Cc1sc(NC(=O)c2ccc(=O)n(C)n2)nc1-c1ccccc1,13µM,i,i,i,i,i
O=C(Nc1ccc2c(c1)OCO2)c1cc(C2CC2)on1,4.3µM,1.6µM,1.4µM,11µM,2.1µM,?
Cn1c(=O)c2c(nc(CN3CCN(Cc4ccccc4)CC3)n2Cc2cccc(Cl)c2)n(C)c1=O,i,i,i,i,i,12µM
O=C(c1ccc(CSc2ccccc2)cc1)N1CCN(c2ccccc2)CC1,i,i,i,i,i,i
CN(C(=O)COC(=O)/C=C/c1cccs1)C1CCCCC1,nt,nt,nt,nt,i,?
O=C(Nc1ccnc(-c2ccncc2)n1)C1CC1,i,i,i,i,i,i
O=[N+]([O-])c1cccnc1NCCNc1ncc(C(F)(F)F)cc1Cl,11µM,3.5µM,2.2µM,13µM,?,?
CC1(C)Cc2nc3sc4c(SCC(=O)O)ncnc4c3cc2CO1,0.38µM,?,?,nt,i,?
CCC(C)c1c(O)nc(SCC(=O)N2CCCCCC2)[nH]c1=O (stereo not given),i,i,i,nt,i,i
CCOC(=O)N(NC(=O)C(O)(CC(C)C)CC(C)C)c1ccccc1,i,i,i,i,i,i
